Assay outcomes: PubChem, National Center for Advancing Translational Sciences (NCATS)
An excerpt weighted towards active compounds, which were near 9.2% of everything screened.
ELG1 genotox – genotoxicity induction in ELG1-luciferase HEK293T cells; Potency, µM (titrated, usually from 46 µM), inactives show at the highest dose activity change, positive = activation, actives largely listed as activators; 330,000 compounds, 1.3% hits; HEK293T ELG1-luciferase reporter, luminescence, 16 h; AID 504466; further: % of control where 0% means no effect; nearly all actives have a fitted effect of over 60% in size
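HEK293T cells expressing luciferase-tagged ELG1 were exposed to compound or DMSO vehicle for 16 hr at 37 °C and 5% CO2. Luciferase activity was then measured with ONE-Glo after 30 min at room temperature.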
FLuc counter – counter-screen for miR-21 project: firefly luciferase inhibitors or activators; Potency, µM (series often up to 57.5 µM), inactives show at the highest dose activity change, negative = inhibition, hits mostly inhibitors; purified FLuc, Km substrates, luminescence inhibition; 360,000 compounds, 6.9% hits; AID 588342; P08659;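 further: plate controls were vehicle for no effect and reference inhibitor for full effect; nearly all actives have a fitted effect of over 55% in size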
Target sequence (P08659 whole entry, looked up): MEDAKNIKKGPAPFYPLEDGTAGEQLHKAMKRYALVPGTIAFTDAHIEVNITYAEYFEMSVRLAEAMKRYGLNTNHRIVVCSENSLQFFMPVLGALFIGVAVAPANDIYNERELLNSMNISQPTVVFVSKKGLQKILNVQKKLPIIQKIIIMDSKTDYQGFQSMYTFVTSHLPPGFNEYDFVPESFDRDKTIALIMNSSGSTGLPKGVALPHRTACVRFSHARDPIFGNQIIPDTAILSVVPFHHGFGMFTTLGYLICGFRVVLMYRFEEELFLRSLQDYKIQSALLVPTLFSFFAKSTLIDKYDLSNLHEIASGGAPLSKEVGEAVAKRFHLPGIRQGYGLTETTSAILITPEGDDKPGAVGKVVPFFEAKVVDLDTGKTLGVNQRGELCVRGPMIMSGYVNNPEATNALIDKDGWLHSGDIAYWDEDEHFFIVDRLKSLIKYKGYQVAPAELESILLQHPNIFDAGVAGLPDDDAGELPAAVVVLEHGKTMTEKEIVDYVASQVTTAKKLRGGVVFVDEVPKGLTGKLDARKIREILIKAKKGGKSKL
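Biochemical qHTS of compounds, final roughly 60 µM downward over six points, against 10 nM purified firefly luciferase using Km concentrations of substrates (10 uM D-luciferin, 10 uM ATP) in Tris acetate pH 7.5 buffer; luminescence output.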
NPC1 prom act – activates the NPC1 promoter; Potency, µM (series often up to 9.22 µM), without a hit: at the highest dose activation, actives largely listed as activators; Huh7 NPC1 promoter luciferase reporter, 24 h; AID 485313; 320,000 compounds, 2.4% hits; further: % of control where 0% means no effect; nearly all actives have a fitted effect of over 60% in size
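Readout is luciferase luminescence, reflecting NPC1 promoter activation in stably transfected Huh7 cells after 24 h compound exposure at 37 °C in reduced-serum medium with 10% FBS.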
SMN2 splice enh – enhancers of SMN2 splice variant expression. Potency, µM (top dose mostly 46.1 µM), for the others: at the highest dose activity change, positive = activation, actives largely listed as activators. HEK293 SMN2-luciferase splicing reporter, luminescence, 30-36 h. 210,000 compounds, 2.8% hits; further: % of control where 0% means no effect; nearly all actives have a fitted effect of over 55% in size
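HEK293 cells carry an SMN2 […]–luciferase reporter in which exon 7 inclusion puts luciferase in frame. Cells were plated 10-12 h before compound addition, then incubated 30-36 h at 37C. ONE-Glo luminescence was read; sodium butyrate at 4.5 mM final served as control.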
Rab9 prom act – activators of Rab9 promoter; Huh7 Rab9 promoter-luciferase reporter, luminescence, 24 h; Potency, µM (titrated, usually from 9.22 µM), for the others: at the highest dose activation, negative = inhibition, usual class: activators; 320,000 compounds, 2.8% hits; further: % of control where 0% means no effect; nearly all actives have a fitted effect of over 60% in size
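Luciferase signal after 10 min detection reagent at ambient indicates Rab9 promoter upregulation; stably transfected Huh7 cells were treated 24 h with compound in DMSO at 37 °C, 5% CO2.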
ELG1 repair inh – ELG1-dependent DNA repair inhibition; HEK293T ELG1-luciferase reporter, luminescence, 16 h; DNA damage induced by 5-fluorouridine; Potency, µM (titrated, usually from 46.1 µM), for the others: at the highest dose activity change, negative = inhibition, most hits filed as inhibitors; 330,000 compounds, 2.3% hits; AID 504467; further: on the % scale 0 is the no-effect control and ±100 the full control effect; nearly all actives have a fitted effect of over 55% in size
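Overnight (16 hr) co-exposure of 2,000 cells/well to 5-fluorouridine and compound at 37 °C preceded detection. Luciferase was quantified via ONE-Glo luminescence; loss of signal denotes inhibition.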
An asterisk follows results filed as active; ? = inconclusive; . = no result shown; [ ] = remark or other dose. The call rests on the fitted dose curve; in most records, active means well fitted curve in the direction sought with a large enough effect; inconclusive means small, poorly fitted or top-dose-only effect, or another doubt; inactive means no such curve, though single readings can be large; an effect the other way counts as inactive or inconclusive. Potency means the concentration at half of the fitted maximal effect.

SMILES | ELG1 genotox | FLuc counter | NPC1 prom act | SMN2 splice enh | Rab9 prom act | ELG1 repair inh
Cn1c(-c2ccccc2F)cc2onc(-c3ccccc3)c2c1=O | 0.46µM* | 0.54µM* | 0.32µM* | . | 0.4µM* | ?
CCCCNC(=O)Nc1ccccc1C(=O)Nc1ccc(OC)cc1 | 8% | 11µM* | 2% | 13% | 13% | ?
COc1ccc(-n2c(/C=C(\C)O)nc(=O)c3c(C)cc(C)nc32)cc1 | -9% | -7% | -5% | 2% | -5% | 8.2µM*
COc1ccc(CCCC(=O)N/N=C/c2cccc(OC)c2O)cc1C | ? | 17µM* | -8% | -90% | -25% | -5%
CCc1ccc(OC(=O)c2cncc(Br)c2)cc1 | 1% | 6µM* | 0% | . | -7%[1.84 µM] | -3%
C/C(=N\Nc1nc(-c2ccccc2)cs1)c1cccs1 | ? | 0.85µM* | 3.5µM* | 2.8µM* | 2µM* | ?
COc1ccc(C(=O)NCC(=O)OCC(=O)NC2CCCCCC2)cc1 | 7% | . | . | . | . | 13%
COc1cccc(CN(C(=O)c2cccc(C)c2)C2CCS(=O)(=O)C2)c1 (stereo not given) | . | -6% | . | 7% | . | .
COc1ccc(CN(C)C(=O)c2ccc(COc3ccccc3)cc2)c(OC)c1 | -19% | 3% | -7% | . | -4% | ?
COc1ccc(C(=O)Nc2ccccc2C(=O)N/N=C/c2ccncc2)cc1OC | -4% | 0.24µM* | 2µM* | . | ? | ?
CC(=O)Nc1ccc(NC(=O)/C=C/c2ccc3c(c2)OCO3)cc1 | 9% | ? | 13% | 9% | 19% | 1%
CCN(CC(=O)Nc1ccc2c(c1)OCCO2)C(=O)c1ccc(S(=O)(=O)N(C)C)cc1 | -2% | 4% | 3% | . | -1% | 2%
Cc1cc(C(=O)COC(=O)c2ccc(NC(=O)CC#N)cc2)c(C)n1-c1ccc(OC(F)F)cc1 | -4% | . | . | . | . | ?
O=C(NCC(c1cccnc1)N1CCc2ccccc21)c1ccc(F)c(F)c1 (stereo not given) | . | -2% | . | . | . | .
Cc1ccccc1Cn1ccc(NC(=O)c2nn3cccnc3c2Cl)n1 | 5% | 17µM* | 12% | -10% | 27% | ?
Oc1ccc(/C=N/Nc2nc(N3CCCCCC3)nc(N3CCCCCC3)n2)c(O)c1 | -16% | 1% | -1% | -19% | 0% | ?
Cc1cc(-c2csc3ncnc(N4CCN(C)CC4)c23)cc(C)c1C | -13% | 1% | 2% | . | -4% | -19%
CC(C)c1ccc(CNc2ccc3c(c2)ncn3C)cc1 | 10% | 15µM* | 3.2µM* | . | 3.5µM* | ?
CCCn1cc(S(=O)(=O)c2cccc(Cl)c2)c(=O)c2cc(F)c(N3CCOCC3)cc21 | . | -1% | . | . | . | .
COc1ccc(-c2nsc3c(N4CCN(C(=O)c5ccco5)CC4)ncnc23)cc1 | -4% | ? | 16% | -34% | 26% | 19%
Cc1ccc2nc(Cl)c(C3CC(c4cccs4)=NN3C(=O)CCCC(=O)O)cc2c1 (stereo not given) | 7% | -2% | 0% | -4% | -2% | 11%
COc1ccc(C2CC(c3ccc(Cl)cc3)=NN2C(C)=O)cc1 (stereo not given) | 15% | 24µM* | ? | . | ? | ?
CC1=C(c2ccc(C(C)C)cc2)S(=O)(=O)N=C1N1CCN(c2ccccc2F)CC1 | . | -2% | . | . | . | .
COc1ccc(NC2=C(Cl)C(=O)N(CCc3ccccc3)C2=O)cc1 | 8% | 2.7µM* | 6% | 16µM* | 0% | 12%
CC1CCN(CC2CCN(C(=O)NCc3ccccc3)CC2)CC1 | . | 1% | . | . | . | .
SMILES | ELG1 genotox | FLuc counter | NPC1 prom act | SMN2 splice enh | Rab9 prom act | ELG1 repair inh
Cn1cc(C(=O)NC2CCCCC2)c(=O)c2cc(S(=O)(=O)N3CCCC3)ccc21 | 2% | 0% | 1% | 11µM* | -8% | 9%
Cn1cnnc1SCC(=O)Nc1ccc(OCc2ccccc2)cc1 | 16% | 15µM* | 21% | ? | ? | ?
COc1cccc(C(=O)OCC(=O)c2c[nH]c3ccccc23)c1OC | 15% | 9.5µM* | 19% | . | ? | ?
NC(=O)c1ccccc1NC(=O)CN1CCN(Cc2ccc(Cl)cc2Cl)CC1 | -6% | 2% | -10% | . | -6% | 10µM*
O=C(NC(=S)Nc1ccc(Br)cc1)C1CCC1 | ? | 19µM* | 23% | . | 17% | ?
COc1cc(NC(=O)C2=C(N3CCOCC3)/C(=C\c3ccc(Br)cc3)CC2)cc(OC)c1OC | -6% | -2% | -3% | 16% | 3% | 18µM*
CCN(CC)CCN1C(=O)C(=O)/C(=C(/O)c2cnn(-c3ccccc3)c2C)C1c1ccc(C)o1 (stereo not given) | ? | ? | 30% | 7% | ? | ?
O=C(CN1CCCC1)Nc1nc(-c2ccc3c(c2)CCN3C(=O)c2ccccc2F)cs1 | -15% | 24µM* | 20% | . | 13% | ?
CCc1nn(CC(=O)Nc2ccc(C)c(F)c2)c(=O)c2cc3cc(C)ccc3n12 | . | -9% | . | -1% | . | .
CCOC(=O)CC(NC(=O)Cn1nnc(-c2ccc(C(F)(F)F)cc2)n1)c1ccc(C)cc1 (stereo not given) | . | -2% | . | -6% | . | .
CN(C)C(=O)CCc1nc(-c2ccc(C(C)(C)C)cc2)no1 | ? | 5.4µM* | 2.5µM* | -12% | 3.2µM* | ?
CC(C)C1/C(=N/O)CC(c2ccccc2)NC1c1ccccc1 (stereo not given) | -14% | -3% | -1% | . | 1% | 16µM*
COc1ccc(C(=O)c2c(C(F)(F)F)oc3c2C(=O)c2ccccc2C3=O)cc1OC | -30% | -5% | -35% | -64% | -25% | 3.7µM*
Nc1ccc2oc(-c3ccccc3Br)nc2c1 | . | 3.4µM* | . | 13µM* | . | .
CN(C)c1ccnc2sc(C(=O)c3ccc(Br)cc3)c(N)c12 | -2% | ? | ? | 22µM* | ? | ?
CCOC(=O)c1sc2nc(C)nc(Nc3ccc(OC)cc3)c2c1C | -2% | -3% | -1% | -3% | 0% | 6%
CCOC(=O)c1c(C)c(-c2ccccc2)n(CC(=O)NC(CC)Cc2ccccc2)c1C (stereo not given) | . | 6% | . | 0% | . | .
CCC(Sc1nnc(C)n2c1cc1occc12)C(=O)Nc1ccccc1OC (stereo not given) | . | 0% | . | . | . | .
COc1ccc(-c2cc(C(F)(F)F)n3nc(C(=O)N4CCCCC4)cc3n2)cc1 | -6% | ? | 2% | -10% | -2% | -4%
Cc1ccccc1OCC(=O)N/N=C/c1cn(Cc2ccccc2)c2ccccc12 | 1% | -1% | 0% | -17% | 0% | 7%
CC(=O)Nc1ccc(SC[C@H](CC(C)C)N2CCN(CC(C)C)CCC2=O)cc1 | 1% | -1% | -2% | . | -4% | 1%
Fc1ccc(Nc2ncnc3onc(-c4cccc(Cl)c4)c23)c(F)c1 | . | -3% | . | 1% | . | .
C/C(=N\NC(=O)c1nn(C)c(C)c1Br)c1ccc(NC(=O)C2CCCC2)cc1 | ? | -2% | 4% | . | ? | ?
